The text below walks through data of ChEMBL document CHEMBL2218924, “A broad activity screen in support of a chemogenomic map for kinase signalling research and drug discovery” (Biochem J, 2013).

For assay [1], the target named is Tyrosine-protein kinase ABL1 (Homo sapiens) (UniProt P00519). The following applies: at 1 µM.
For assay [2] the target is unchanged. The following applies: at 10 µM.
Assay [3] deals with T1, Aurora kinase A (Homo sapiens) (UniProt O14965).
T1 sequence (whole entry): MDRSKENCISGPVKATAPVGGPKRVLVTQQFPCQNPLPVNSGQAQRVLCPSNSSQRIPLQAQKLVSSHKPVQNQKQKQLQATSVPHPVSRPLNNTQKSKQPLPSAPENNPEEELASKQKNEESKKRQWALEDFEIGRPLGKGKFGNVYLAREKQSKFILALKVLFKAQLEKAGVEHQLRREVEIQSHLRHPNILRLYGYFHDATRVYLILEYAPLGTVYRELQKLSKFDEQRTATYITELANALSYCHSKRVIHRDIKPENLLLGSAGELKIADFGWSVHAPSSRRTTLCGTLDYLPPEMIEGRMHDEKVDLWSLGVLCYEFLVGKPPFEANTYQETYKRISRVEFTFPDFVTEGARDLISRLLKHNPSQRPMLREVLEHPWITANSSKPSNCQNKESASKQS
The following applies: at 1 µM.

The target of assay [4] is Aurora kinase B (Homo sapiens) (UniProt Q96GD4). The following applies: at 1 µM.
Assay [5] shares this target. The following applies: at 10 µM.
Assay [6] has as its target T2, Aurora kinase C (Homo sapiens) (UniProt Q9UQB9).
T2 sequence (whole entry): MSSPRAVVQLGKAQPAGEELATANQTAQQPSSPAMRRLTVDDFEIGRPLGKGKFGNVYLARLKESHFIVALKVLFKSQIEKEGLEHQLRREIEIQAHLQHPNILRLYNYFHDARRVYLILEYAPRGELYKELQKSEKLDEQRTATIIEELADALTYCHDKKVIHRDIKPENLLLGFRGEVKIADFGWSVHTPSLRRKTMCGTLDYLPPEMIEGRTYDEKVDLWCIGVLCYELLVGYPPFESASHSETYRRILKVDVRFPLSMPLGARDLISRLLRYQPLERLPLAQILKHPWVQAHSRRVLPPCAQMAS
The following applies: at 1 µM.

For assay [7], the target named is T2, Aurora kinase C (Homo sapiens). The following applies: at 10 µM.
In assay [8] the target is Tyrosine-protein kinase receptor UFO (Homo sapiens) (UniProt P30530). The following applies: at 1 µM.
Assay [9] has the same target. The following applies: at 10 µM.
The target in assay [10] is Protein-tyrosine kinase 6 (Homo sapiens) (UniProt Q13882). The following applies: at 1 µM.
Assay [11] has the same target. The following applies: at 10 µM.
The target in assay [12] is Tyrosine-protein kinase BTK (Homo sapiens) (UniProt Q06187). The following applies: at 1 µM.
For assay [13], the target named is Tyrosine-protein kinase Blk (Homo sapiens) (UniProt P51451). The following applies: at 1 µM.
The target is the same in assay [14]. The following applies: at 10 µM.
For assay [15], the target named is T3, Mitogen-activated protein kinase kinase kinase 5 (Homo sapiens) (UniProt Q99683).
T3 sequence (whole entry): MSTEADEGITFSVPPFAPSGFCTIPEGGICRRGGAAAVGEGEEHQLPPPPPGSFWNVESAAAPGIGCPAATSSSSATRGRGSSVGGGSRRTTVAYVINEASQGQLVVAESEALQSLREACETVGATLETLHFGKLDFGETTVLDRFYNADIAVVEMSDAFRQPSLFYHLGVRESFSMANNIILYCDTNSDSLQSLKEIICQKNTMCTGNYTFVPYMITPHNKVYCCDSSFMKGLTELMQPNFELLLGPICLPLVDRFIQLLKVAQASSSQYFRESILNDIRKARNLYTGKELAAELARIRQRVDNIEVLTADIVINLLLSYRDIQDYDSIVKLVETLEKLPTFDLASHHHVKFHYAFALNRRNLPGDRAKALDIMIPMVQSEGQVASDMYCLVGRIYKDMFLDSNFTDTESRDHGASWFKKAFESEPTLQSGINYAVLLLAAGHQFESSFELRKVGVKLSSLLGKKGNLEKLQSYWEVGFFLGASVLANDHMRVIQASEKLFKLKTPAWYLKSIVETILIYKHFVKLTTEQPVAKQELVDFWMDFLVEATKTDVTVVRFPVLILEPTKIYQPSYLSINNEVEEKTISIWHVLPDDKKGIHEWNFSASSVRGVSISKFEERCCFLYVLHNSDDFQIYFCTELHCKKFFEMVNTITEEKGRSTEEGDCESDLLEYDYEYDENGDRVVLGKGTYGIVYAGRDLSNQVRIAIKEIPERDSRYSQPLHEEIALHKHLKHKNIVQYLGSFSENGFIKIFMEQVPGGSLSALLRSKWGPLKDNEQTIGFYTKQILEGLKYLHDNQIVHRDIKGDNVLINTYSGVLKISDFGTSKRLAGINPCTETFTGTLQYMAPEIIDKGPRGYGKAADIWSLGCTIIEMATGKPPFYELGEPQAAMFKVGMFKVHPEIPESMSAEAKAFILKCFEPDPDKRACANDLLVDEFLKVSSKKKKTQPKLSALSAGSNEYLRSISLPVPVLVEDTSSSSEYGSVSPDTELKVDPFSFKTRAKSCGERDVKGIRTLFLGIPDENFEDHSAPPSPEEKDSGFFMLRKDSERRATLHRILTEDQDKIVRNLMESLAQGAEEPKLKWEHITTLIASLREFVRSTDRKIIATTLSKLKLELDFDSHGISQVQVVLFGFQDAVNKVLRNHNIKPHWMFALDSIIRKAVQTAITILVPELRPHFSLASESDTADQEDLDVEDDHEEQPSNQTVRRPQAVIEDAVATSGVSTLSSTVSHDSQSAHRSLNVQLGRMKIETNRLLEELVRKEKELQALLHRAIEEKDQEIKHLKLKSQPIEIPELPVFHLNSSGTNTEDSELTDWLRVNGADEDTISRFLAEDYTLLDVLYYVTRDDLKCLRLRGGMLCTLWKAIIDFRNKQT
The following applies: at 10 µM.

Assay [16] deals with Tyrosine-protein kinase ABL2 (Homo sapiens) (UniProt P42684). The following applies: at 1 µM.
Assay [17] deals with T1, Aurora kinase A (Homo sapiens). The following applies: at 10 µM.
Assay [18] deals with Tyrosine-protein kinase BTK (Homo sapiens) (UniProt Q06187). The following applies: at 10 µM.
In assay [19] the target is Tyrosine-protein kinase ABL2 (Homo sapiens) (UniProt P42684). The following applies: at 10 µM.

Tyrosine-protein kinase ABL2 (Homo sapiens), sequence (P42684 whole entry): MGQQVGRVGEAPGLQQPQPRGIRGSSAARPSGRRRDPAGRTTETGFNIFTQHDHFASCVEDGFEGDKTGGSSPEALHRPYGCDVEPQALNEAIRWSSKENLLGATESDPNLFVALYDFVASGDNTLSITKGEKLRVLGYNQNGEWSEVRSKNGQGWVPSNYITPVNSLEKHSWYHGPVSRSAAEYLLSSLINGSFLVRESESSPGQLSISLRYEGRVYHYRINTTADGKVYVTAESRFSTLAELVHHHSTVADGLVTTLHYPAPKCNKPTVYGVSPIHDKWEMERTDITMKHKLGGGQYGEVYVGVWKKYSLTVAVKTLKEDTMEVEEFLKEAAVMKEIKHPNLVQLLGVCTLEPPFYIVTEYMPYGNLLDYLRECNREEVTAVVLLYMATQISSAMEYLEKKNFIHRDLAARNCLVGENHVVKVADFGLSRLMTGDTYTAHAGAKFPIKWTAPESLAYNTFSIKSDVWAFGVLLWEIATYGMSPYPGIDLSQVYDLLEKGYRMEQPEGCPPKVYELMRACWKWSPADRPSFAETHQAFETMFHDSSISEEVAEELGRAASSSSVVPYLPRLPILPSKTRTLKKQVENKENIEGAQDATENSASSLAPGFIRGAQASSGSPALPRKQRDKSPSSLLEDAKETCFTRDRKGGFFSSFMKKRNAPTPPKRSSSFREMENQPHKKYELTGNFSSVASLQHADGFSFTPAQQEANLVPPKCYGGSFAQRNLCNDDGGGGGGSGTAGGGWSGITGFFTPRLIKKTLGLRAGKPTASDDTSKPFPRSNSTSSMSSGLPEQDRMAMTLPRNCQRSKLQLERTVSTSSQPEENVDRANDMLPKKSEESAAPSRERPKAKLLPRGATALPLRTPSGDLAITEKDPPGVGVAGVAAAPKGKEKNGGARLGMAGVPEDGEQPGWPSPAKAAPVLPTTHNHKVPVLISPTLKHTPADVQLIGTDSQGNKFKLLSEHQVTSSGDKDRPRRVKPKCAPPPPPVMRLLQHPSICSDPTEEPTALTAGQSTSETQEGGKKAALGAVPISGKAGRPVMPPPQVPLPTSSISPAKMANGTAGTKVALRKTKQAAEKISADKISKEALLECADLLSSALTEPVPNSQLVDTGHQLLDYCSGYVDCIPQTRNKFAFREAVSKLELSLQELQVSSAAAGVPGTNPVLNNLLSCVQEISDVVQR
Protein-tyrosine kinase 6 (Homo sapiens), sequence (Q13882 whole entry, looked up): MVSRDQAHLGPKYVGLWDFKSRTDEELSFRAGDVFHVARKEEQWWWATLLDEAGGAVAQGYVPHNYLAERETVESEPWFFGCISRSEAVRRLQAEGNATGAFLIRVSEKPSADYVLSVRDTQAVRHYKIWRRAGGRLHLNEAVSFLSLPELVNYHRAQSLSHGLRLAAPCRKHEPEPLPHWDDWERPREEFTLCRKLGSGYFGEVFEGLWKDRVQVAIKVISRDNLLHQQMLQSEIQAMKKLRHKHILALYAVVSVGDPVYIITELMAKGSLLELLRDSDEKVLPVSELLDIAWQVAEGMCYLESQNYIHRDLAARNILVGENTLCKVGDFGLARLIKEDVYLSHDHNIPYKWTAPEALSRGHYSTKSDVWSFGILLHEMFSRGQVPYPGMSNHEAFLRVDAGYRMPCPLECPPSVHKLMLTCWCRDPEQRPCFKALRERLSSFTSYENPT
Aurora kinase B (Homo sapiens), sequence (Q96GD4 whole entry): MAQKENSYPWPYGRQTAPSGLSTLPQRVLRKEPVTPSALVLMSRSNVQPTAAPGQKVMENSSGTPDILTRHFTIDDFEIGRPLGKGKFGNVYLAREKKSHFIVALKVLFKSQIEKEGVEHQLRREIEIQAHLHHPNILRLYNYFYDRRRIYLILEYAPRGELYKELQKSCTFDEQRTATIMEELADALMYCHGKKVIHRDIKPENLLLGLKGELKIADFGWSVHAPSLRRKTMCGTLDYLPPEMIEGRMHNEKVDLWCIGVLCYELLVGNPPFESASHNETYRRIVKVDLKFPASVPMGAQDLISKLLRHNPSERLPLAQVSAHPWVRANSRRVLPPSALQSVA
Tyrosine-protein kinase receptor UFO (Homo sapiens), sequence (P30530 whole entry): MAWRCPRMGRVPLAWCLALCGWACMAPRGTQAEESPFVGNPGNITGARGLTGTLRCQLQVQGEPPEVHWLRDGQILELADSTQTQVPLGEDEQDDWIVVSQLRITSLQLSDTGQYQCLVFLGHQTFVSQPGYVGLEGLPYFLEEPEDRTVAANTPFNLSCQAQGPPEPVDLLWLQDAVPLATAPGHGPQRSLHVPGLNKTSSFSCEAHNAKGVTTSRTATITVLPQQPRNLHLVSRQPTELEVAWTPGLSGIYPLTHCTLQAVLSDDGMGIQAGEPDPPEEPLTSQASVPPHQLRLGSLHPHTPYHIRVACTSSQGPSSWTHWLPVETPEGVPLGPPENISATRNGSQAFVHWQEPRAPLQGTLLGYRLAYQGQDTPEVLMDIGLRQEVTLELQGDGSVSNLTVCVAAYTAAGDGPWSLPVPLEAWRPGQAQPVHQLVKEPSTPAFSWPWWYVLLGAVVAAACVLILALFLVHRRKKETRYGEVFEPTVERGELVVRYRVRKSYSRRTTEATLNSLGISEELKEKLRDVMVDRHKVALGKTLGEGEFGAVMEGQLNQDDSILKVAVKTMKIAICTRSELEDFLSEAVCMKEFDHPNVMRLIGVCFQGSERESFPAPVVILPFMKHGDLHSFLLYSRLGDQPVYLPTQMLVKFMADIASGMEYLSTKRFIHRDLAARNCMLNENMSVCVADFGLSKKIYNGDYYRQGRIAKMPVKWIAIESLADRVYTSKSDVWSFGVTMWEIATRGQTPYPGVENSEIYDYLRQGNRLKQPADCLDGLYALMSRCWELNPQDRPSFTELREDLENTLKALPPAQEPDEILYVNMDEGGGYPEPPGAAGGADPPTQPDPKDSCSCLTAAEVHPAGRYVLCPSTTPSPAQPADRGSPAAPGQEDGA
Tyrosine-protein kinase Blk (Homo sapiens), sequence (P51451 2-505 limits assumed): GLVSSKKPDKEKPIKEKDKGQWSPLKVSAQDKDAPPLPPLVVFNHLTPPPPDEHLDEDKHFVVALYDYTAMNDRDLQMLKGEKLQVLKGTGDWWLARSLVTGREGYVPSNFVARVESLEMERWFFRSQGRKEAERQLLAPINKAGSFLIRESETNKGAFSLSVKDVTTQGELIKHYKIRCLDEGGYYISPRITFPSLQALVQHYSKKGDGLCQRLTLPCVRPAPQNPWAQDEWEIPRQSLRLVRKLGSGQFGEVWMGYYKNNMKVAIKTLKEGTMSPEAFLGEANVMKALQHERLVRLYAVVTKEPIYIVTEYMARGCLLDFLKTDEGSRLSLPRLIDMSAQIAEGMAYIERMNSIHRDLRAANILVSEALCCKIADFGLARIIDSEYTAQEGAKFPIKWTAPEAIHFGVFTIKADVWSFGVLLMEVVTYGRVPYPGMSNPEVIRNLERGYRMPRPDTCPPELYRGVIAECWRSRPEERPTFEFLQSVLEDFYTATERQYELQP
Tyrosine-protein kinase ABL1 (Homo sapiens), sequence (P00519 whole entry): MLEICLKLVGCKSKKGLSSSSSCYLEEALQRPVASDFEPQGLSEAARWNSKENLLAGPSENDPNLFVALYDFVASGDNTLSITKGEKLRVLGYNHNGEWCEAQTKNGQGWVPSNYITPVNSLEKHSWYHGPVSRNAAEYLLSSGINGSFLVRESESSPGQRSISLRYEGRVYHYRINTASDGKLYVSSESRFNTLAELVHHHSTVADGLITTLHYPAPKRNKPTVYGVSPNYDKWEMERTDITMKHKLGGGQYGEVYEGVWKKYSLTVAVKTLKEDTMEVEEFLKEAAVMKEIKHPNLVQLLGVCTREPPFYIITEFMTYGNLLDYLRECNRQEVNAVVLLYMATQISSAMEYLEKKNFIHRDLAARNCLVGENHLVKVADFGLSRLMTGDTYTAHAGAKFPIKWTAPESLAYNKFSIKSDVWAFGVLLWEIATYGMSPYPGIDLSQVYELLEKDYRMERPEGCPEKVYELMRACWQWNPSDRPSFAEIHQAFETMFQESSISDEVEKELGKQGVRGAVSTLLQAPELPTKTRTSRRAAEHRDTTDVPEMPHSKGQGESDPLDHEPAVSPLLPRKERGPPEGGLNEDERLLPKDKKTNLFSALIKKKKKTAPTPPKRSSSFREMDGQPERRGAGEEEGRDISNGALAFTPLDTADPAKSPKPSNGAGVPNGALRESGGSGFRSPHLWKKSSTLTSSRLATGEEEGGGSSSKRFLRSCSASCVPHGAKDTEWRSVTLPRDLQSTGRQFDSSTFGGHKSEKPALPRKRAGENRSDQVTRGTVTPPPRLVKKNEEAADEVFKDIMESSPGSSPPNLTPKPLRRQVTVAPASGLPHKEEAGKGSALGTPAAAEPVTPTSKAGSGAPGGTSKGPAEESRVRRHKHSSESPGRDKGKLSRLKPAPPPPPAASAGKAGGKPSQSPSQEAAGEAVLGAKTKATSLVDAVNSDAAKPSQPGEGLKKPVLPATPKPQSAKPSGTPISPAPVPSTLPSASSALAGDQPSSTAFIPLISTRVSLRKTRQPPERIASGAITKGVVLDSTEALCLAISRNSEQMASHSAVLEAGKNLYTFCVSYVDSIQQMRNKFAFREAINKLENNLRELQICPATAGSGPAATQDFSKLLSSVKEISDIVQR

With `CCCC(=O)Oc1ccc2[nH]c(C(=O)c3cc4ccccc4[nH]3)cc2c1`, the residual activity in assay [1] is 102%; in assay [2] it was 96%; in assay [3], 71%; in assay [4] it was 124%; in assay [5], 47%; in assay [6], 104%. The residual activity in assay [7] was determined as 84%; in [8], 81%; in assay [9], 80%; in assay [10], 101%; in assay [11], 107%; in assay [12], 94%. Besides, the residual activity in [13] was determined as 70%; in assay [14] it was 64%.

Consider `O=S(=O)(NCCNC/C=C/c1ccc(Br)cc1)c1cccc2cnccc12`, for which the residual activity was 43% in [4]; 8% in assay [5]; 80% in [6]; 22% in [7]; 76% in assay [14].

`O=C(Nc1nc2ccccc2n1CCN1CCOCC1)c1cccc([N+](=O)[O-])c1`: the residual activity in assay [15] came to 110%; in assay [16] it was 100%; in assay [3], 101%; in assay [17], 103%; in [4] it was 100%; in [5], 40%. The residual activity in assay [8] came to 75%; in assay [9], 78%; in [12], 100%; in assay [18] it was 109%; in assay [13], 111%; in [14], 100%.

Regarding `O=C(Nc1ccc(Cl)cc1)c1ccccc1NCc1ccncc1`, the residual activity in assay [1] turned out to be 81%; in assay [2], 52%; in assay [3], 39%; in assay [17], 18%; in assay [4], 100%; in [5] it was 37%. The residual activity is 70% in assay [7], 21% in assay [10] and 1% in assay [11].

For `O=C(c1cc2cc(O)ccc2[nH]1)c1cc2cc(O)ccc2[nH]1`, the residual activity in assay [1] was 11%; in assay [2], -6%; in assay [16] it was 27%; in assay [19] it was 4%; in [3], 23%; in assay [17], 6%. Moreover, the residual activity in [4] was 9%; in [5] it was -1%; in [6] it was 61%; in [7], 24%; in [8], 50%; in [9], 15%. Also, the residual activity was found to be 78% in [12], 34% in assay [18], 6% in assay [13] and 1% in assay [14].

On to `O=c1cc(N2CCOCC2)oc2c(-c3ccccc3)cccc12`, for which the residual activity in [10] and in [11] was 101% each time.

Take `Nc1nc(Nc2ccc(S(N)(=O)=O)cc2)nn1C(=O)c1c(F)cccc1F`: the residual activity in assay [15] came out at 46%; in assay [16] it was 34%; in assay [19] it was 8%; in [6], 6%; in assay [7] it was 1%; in [8], 56%. The residual activity amounted to 13% in [9]; 106% in [10]; 74% in assay [11]; 74% in assay [13]; 9% in assay [14].

Regarding `CN([C@@H](Cc1ccc(OS(=O)(=O)c2cccc3cnccc23)cc1)C(=O)N1CCN(c2ccccc2)CC1)S(=O)(=O)c1cccc2cnccc12`, the residual activity in assay [2] was 86%; in assay [12], 100%; in [18] it was 86%; in [13], 98%; in assay [14] it was 81%.

Take `NC(=O)c1ccc(-c2nc(-c3ccc4c(c3)OCCO4)c(-c3ccccn3)[nH]2)cc1`: the residual activity worked out at 96% in [15]; 92% in assay [2]; 83% in [19]; 89% in assay [4]; 70% in [5]; 84% in assay [6]. In addition, the residual activity in assay [7] came out at 90%; in assay [8] it was 77%; in assay [9], 85%; in [13] it was 88%; in assay [14], 85%.

In the case of `Fc1ccc(-c2nc3n(c2-c2ccncc2)CCS3)cc1`, the residual activity came out at 83% in [15]; 96% in assay [16]; 77% in assay [19]; 98% in assay [6]; 95% in [7]; 100% in assay [12]. For the same compound, the residual activity in assay [18] turned out to be 98%.

`O=C1NC(=O)C(c2cn(CCCO)c3ncccc23)=C1c1cnccn1`: the residual activity in [15] is 78%; in assay [3], 78%; in assay [17], 81%; in assay [4], 14%; in [5], 9%; in assay [6] it was 97%. Moreover, the residual activity in assay [7] stood at 88%; in assay [8], 61%; in [9], 59%; in [13] it was 78%; in [14], 69%.
